Bioassay records (PubChem BioAssay)
Shiga toxin inh = A qHTS for Small Molecule Inhibitors of Shiga Toxin. Vero cells, Shiga toxin protein synthesis inhibition reporter. inhibition, % at 38.7 µM. actives 9.2% (n = 290,000); in the data active = inhibition mostly above about 28%, no sharp cut-off; inactive = mostly below about 43%
Pf growth 48h = Primary qHTS for delayed death inhibitors of the malarial parasite plastid, 48 hour incubation. P. falciparum luciferase growth in erythrocytes, 48 h. Potency, µM (highest dose often 28.7 µM), usual class: inhibitors. actives 5.9% (n = 310,000)
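Parasite viability was followed by luminescence of a genomically integrated firefly luciferase. Cultures held 0.1% parasitemia at 2% hematocrit (final), incubated under 5% CO2 at 37 C.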
Cycloheximide cs = Cycloheximide Counterscreen for Small Molecule Inhibitors of Shiga Toxin; cell reporter, cycloheximide protein synthesis inhibition counterscreen; max response, %; actives 12% (n = 300,000); in the data active = max response mostly above about 13%, no sharp cut-off; inactive = mostly below about 14%; note: read at 38.3 µM for the half of the compounds with a filed dose
AMA1-RON2 inh = qHTS for Inhibitors of AMA1-RON; Towards Development of Antimalarial Drug Lead: Primary Screen. Potency, µM (doses to about 58.2 µM), usual class: inhibitors. actives 0.2% (n = 360,000). AID 720542, 2013. AlphaScreen AMA1-biotinylated RON2 peptide binding. Plasmodium falciparum AMA1 (3D7) - RON2 peptide interaction; note: nearly all actives have a fitted effect of over 45% in size
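AMA1 (3D7) with his tag at 25 nM final met compounds first, then biotinylated RON2 peptide at 25 nM; detection used donor plus acceptor beads, 10 µg/mL apiece, read by AlphaScreen after 30 min at room temperature.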
Pf growth 96h = Primary qHTS for delayed death inhibitors of the malarial parasite plastid, 96 hour incubation; P. falciparum luciferase reporter growth, 96 h; Potency, µM (series often up to 28.7 µM), most hits filed as inhibitors; actives 6.9% (n = 320,000); AID 504834, 2011
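Two parasite generations (96 h, 37 C, 5% CO2) of compound exposure in infected erythrocytes (0.05% parasitemia, 2% hematocrit). Luciferase-reporter P. falciparum; decreased luminescence indicates inhibited growth, aimed at apicoplast-acting delayed death.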
SARS PLpro yeast = qHTS of Yeast-based Assay for SARS-CoV PLP; AID 485353, 2010; actives 0.19% (n = 330,000); Potency, µM (highest dose often 32.9 µM), most hits filed as activators; S. cerevisiae expressing SARS-CoV PLpro, growth rescue; calls by dose curve; note: nearly all actives have a fitted effect of over 55% in size
Numbers stand for hits; . = inactive; ? = inconclusive; / = no result given; [ ] = dose if it differs, or a comment. Rows were chosen to be rich in hits. Some 19% of all compounds tested hit in one or more screens of this group. Unless noted, calls come from the whole dose curve; as a rule, active = well fitted curve in the direction sought with a large enough effect; inconclusive = small, poorly fitted or top-dose-only effect, or another doubt; inactive = no such curve, though single readings can be large; an effect the other way counts as inactive or inconclusive.

SMILES	Shiga toxin inh	Pf growth 48h	Cycloheximide cs	AMA1-RON2 inh	Pf growth 96h	SARS PLpro yeast
CCCCN(C(=O)c1cc(CC)c(C)s1)c1c(N)n(CCC)c(=O)[nH]c1=O	/	.	/	.	.	.
NC(=O)CSc1nnc(CNc2ccc(F)cc2)n1CC1CCCO1 (stereo not given)	.	.	.	.	.[5.75 µM]	.
CCOc1ccc(S(=O)(=O)Nc2nc3ccccc3nc2Nc2ccc(N3CCOCC3)cc2)cc1	.	.	13	?	?	.
O=C1c2cccc3cccc(c23)C(=O)N1CCN1CCN(C(=S)Nc2ccc(Cl)cc2)CC1	.	.	.	.	.	.
CCCC1CC(C)(c2csc(Nc3ccc(OCC)cc3)n2)OC1=O (stereo not given)	60	?	20	.	?	.
CC(=O)Nc1c(O)nc(SCc2ccccc2C#N)[nH]c1=O	.	.	.	.	.	.
O=C1/C(=C/Nc2ccc3c(c2)OCO3)CCc2ccccc21	.	/	.	.	.	.
CC(Sc1nnnn1C)C(=O)Nc1ccccc1-c1ccccc1 (stereo not given)	.	.	.	.	.	.
CCc1ccc2c(c1)NC(=O)C2(C)Cc1ccc(C(F)(F)F)nc1 (stereo not given)	/	/	/	.	/	/
COc1cccc(/C=N/Nc2nccnc2Cl)c1O	.	?	13	.	.	.
Cc1c(S(=O)(=O)N2CCN(C(c3ccccc3)c3ccccc3)CC2)c(=O)n(C)c(=O)n1C	.	1.7µM	.	.	2.3µM	.
CC(C)(C)c1cc(C(=O)N/N=C/c2ccc(-c3ccccc3[N+](=O)[O-])o2)n[nH]1	.	12µM	26	.	10µM	.
O=C(C1=C(O)C(=O)N(CCN2CCOCC2)C1c1ccccn1)c1cccs1 (stereo not given)	36	.	28	.	/	.
O=C1NC(=O)N(CCc2ccc(F)cc2)C(=O)/C1=C\C=C\c1ccccc1	.	.	20.8	.	?	.
O=C(O)c1ccc2oc(SCC(=O)N3CCCCC3)nc2c1	58	.	23	.	/	.
CCN(CC)c1ccc(/C=N\NC(N)=O)cc1	.	.	.	.	.	.
CCCCCc1c(O)c2ccccc2[nH]c1=O	.	.	.	.	.	.
Cc1ccccc1C(=O)N1CCC(C(=O)Nc2cc(C(F)(F)F)ccc2N2CCCC2)CC1	/	.	/	.	10µM	.
CC1(C)C(=O)Nc2ccccc2N1C(=O)COC(=O)Cc1ccccc1F	/	/	/	.	/	.
CCN1CCc2c(sc(NC(=O)c3cc4ccccc4cc3OC)c2C(N)=O)C1	.	9.28µM	.	.	?	.
Nc1ccc(C(=O)OCc2nc3ccccc3s2)cc1	87.1	.	56.2	.	.	.
Cn1nc(-c2ccccc2)cc1NC(=O)Nc1ccc(C(C)(C)C)cc1	.	?	.	.	?	.
Cc1ccccc1-c1nnc(CN2CCN(C(=O)c3ccco3)CC2)o1	.	.	.	.	.	.
Cc1ccc(CN2C(=O)CCC2C(=O)NCCN(CC(C)C)CC(C)C)cc1 (stereo not given)	.	?	26	.	?	.
O=C(CC1CCCCC1)Nc1ncn[nH]1	.	.	.	.	2.9µM	.
SMILES	Shiga toxin inh	Pf growth 48h	Cycloheximide cs	AMA1-RON2 inh	Pf growth 96h	SARS PLpro yeast
COc1ccc(NC(=O)c2ccc(C)cc2)c[n+]1[O-]	.	.	12	.	.	.
CCn1c(COc2cccc(C)c2)nc2ccccc21	.	?	21	.	?	.
Cc1cc(C(=O)COc2ccc(F)cc2Br)c(C)n1C1CC1	/	?	/	.	10.4µM	.
COc1ccc(CNc2nc3nc(C)c(Cl)c(C)n3n2)cc1	56	.	35	.	.	.
Cc1cc(OCC(=O)Nc2cccnc2)c2c(C)cc(=O)oc2c1	.	?	.	.	?	.
NS(=O)(=O)c1cccc(NC(=O)CSc2nn(-c3ccccc3)c(=S)s2)c1	.	1.9µM	.	.	1.2µM	.
C#CCOCCOCCOCCNc1nc(N2CCN(C(=O)[C@H](C)n3cc(CCC(=O)O)nn3)CC2)nc(N2CCN(C(=O)[C@H](CCCCN)n3cc(CCCC)nn3)CC2)n1	/	/	/	.	/	/
Cc1ccc(C2C(C(=O)c3cc4ccccc4o3)=C(O)C(=O)N2CCN2CCOCC2)o1 (stereo not given)	54	.	24	.	.	.
O=[N+]([O-])c1ccc(N2CCN(C(=S)Nc3ccccc3)CC2)cc1	.	2.1µM	.	.	.	.
CC1(C(=O)NC2CCc3ccccc32)CCN1CCc1ccccc1 (stereo not given)	/	/	/	.	/	/
CNC(=O)N(O)C1N(/N=C/c2cc(Br)ccc2O)C(=S)SC1(C)C (stereo not given)	.	.[0.00184 µM]	15.2	.	.	.
Cc1ccc(OCCc2csc(N)n2)cc1	54	.	34	.	.	.
COc1ccc(Cc2c(-c3ccc(F)cc3)nc3c4ccccc4ccn23)c(C)c1	/	/	/	.	/	/
C/C(=N\NC(=O)Cn1ccc(C(F)(F)F)n1)c1ccc2c(c1)OCO2	.	.	.	.	.	.
CCCCC(=O)OCC(=O)Nc1ccc(C)c(F)c1	.	.	.	.	.	.
Cc1c(C)c2c(OCC(=O)O)cc3c(c2oc1=O)CCC(C)(C)O3	.	.[0.00184 µM]	.	.	.	.
CC1CCCCC12NC(=S)N(c1ccccc1)N2 (stereo not given)	.	.	.	.	.	.
O=C(COc1ccccc1Cl)N1CCCC1	.	.	.	.	/	.
NC(=O)c1c(NC(=O)c2cccnc2)sc2c1CCCCC2	/	.	.	.	.	.
CCC(C)CCN1C(N(C)C)=NC[C@@H]1CC(C)C (stereo not given in full)	/	13µM	/	.	?	.
OCCOCCNc1ncnc2c1cnn2-c1ccccc1	.	1.3µM	.	.	.	.
NC(Cc1ccc(F)cc1)c1csc(Nc2nccc(C(F)(F)F)n2)n1 (stereo not given)	/	/	/	.	/	/
CCOc1cccc2cc(C(=O)N3CCc4ccccc4C3)c(=O)oc12	.	.	.	.	.	.
CCOc1ccc(NC(=O)C(C)Sc2nnnn2C)cc1 (stereo not given)	.	.	11	.	?	.
O=C1C(=Cc2ccccn2)CCc2ccccc21	/	/	/	.	/	/
Nc1c(C(=O)N2CCCCC2)sc2nc3c(cc12)CCCC3	108	.	50	.	.	.
